# Results as given in PubChem BioAssay (EPA / NIEHS).
# Calls of active or inactive are those of the source. The calls were made as follows: active = hit-call score of the fitted dose curve at least 0.9, where 1 is the maximum; inactive = score below 0.9.
# How the values were obtained:
# Settings in all cases: mRNA level, 48 h; actives raise or lower the signal
# [1] = read-out: Cytochrome P450 (CYP1A2), CYP1A2 (gene 1544); assay: LTEA_HepaRG_CYP1A2: Life Technologies and Expression Analysis (LTEA) Assay for Cytochrome P450 (CYP1A2) using HepaRG (AID 2283479)
# Procedure, shortened: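 Assesses CYP1A2 mRNA in human HepaRG liver cells after 48 h chemical exposure at up to 100 uM. Values come from qRT-PCR with bidirectional curve fitting relative to DMSO.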
# [2] = read-out: cysteine-aspartic acid protease (CASP8), CASP8 (gene 841); assay: LTEA_HepaRG_CASP8: Life Technologies and Expression Analysis (LTEA) Assay for cysteine-aspartic acid protease (CASP8) using HepaRG (AID 2283480)
# Procedure, shortened: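 CASP8 transcript measured by TaqMan qRT-PCR with ACTB/GAPDH/POLR2A normalization, after 48 h chemical exposure of HepaRG cells in serum-free induction medium. Eight concentrations, top 100 uM, half-log steps, 0.5% DMSO vehicle; fits in both directions versus DMSO.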
# [3] = read-out: Cytochrome P450 (CYP2B6), CYP2B6 (gene 1555); assay: LTEA_HepaRG_CYP2B6: Life Technologies and Expression Analysis (LTEA) Assay for Cytochrome P450 (CYP2B6) using HepaRG (AID 2283481)
# Procedure, shortened: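 Using 48 h treatment of HepaRG cells in serum-free induction medium, concentrations spanned half-log steps from 100 uM in 0.5% DMSO vehicle. CYP2B6 mRNA induction or loss is scored by qRT-PCR against DMSO.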
# [4] = read-out: Cytochrome P450 2C19 (Homo sapiens) (UniProt P33261); assay: LTEA_HepaRG_CYP2C19: Life Technologies and Expression Analysis (LTEA) Assay for CYP2C19 using HepaRG (AID 2283482)
# Procedure, shortened: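 Human HepaRG liver cells received test chemicals for 48 h (highest 100 uM, half-log dilutions in 0.5% DMSO). CYP2C19 mRNA induction or loss is read by multiplexed qRT-PCR and fitted in both directions versus vehicle.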
# [5] = read-out: CYP2C8 (gene 1558); assay: LTEA_HepaRG_CYP2C8: Life Technologies and Expression Analysis (LTEA) Assay for CYP2C8 using HepaRG (AID 2283483)
# Procedure, shortened: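 CYP2C8 expression measured by TaqMan qRT-PCR and normalized to three housekeeping genes. HepaRG cultures were treated for 48 h with an eight-point half-log series topping at 100 uM, vehicle 0.5% DMSO, duplicates; fitted both directions against DMSO.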
# [6] = read-out: CYP2C9 (gene 1559); assay: LTEA_HepaRG_CYP2C9: Life Technologies and Expression Analysis (LTEA) Assay for CYP2C9 using HepaRG (AID 2283484)
# Procedure, shortened: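 CYP2C9 transcript level, quantified by TaqMan qRT-PCR against three housekeeping genes, was fitted bidirectionally relative to 0.5% DMSO. HepaRG cultures were treated 48 h, in duplicate, at eight half-log concentrations topping at 100 uM.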
# [7] = read-out: CYP4A11 (gene 1579); assay: LTEA_HepaRG_CYP4A11: Life Technologies and Expression Analysis (LTEA) Assay for CYP4A11 using HepaRG (AID 2283486)
# Procedure, shortened: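 Readout is CYP4A11 mRNA induction or suppression (qRT-PCR, ACTB/GAPDH/POLR2A normalization) in human HepaRG cells after 48 h chemical treatment, concentrations to 100 uM in 0.5% DMSO, fitted bidirectionally against vehicle.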
# [8] = read-out: Cytochrome P450 3A4 (Homo sapiens) (UniProt P08684); assay: LTEA_HepaRG_CYP3A4: Life Technologies and Expression Analysis (LTEA) Assay for CYP3A4 using HepaRG (AID 2283487)
# Procedure, shortened: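 Differentiated HepaRG cells, plated 48 h, then dosed 48 h in serum-free induction medium with 0.5% DMSO, 8 half-log concentrations up to 100 uM, duplicate. CYP3A4 mRNA by qRT-PCR, normalized to ACTB/GAPDH/POLR2A; bidirectional fit versus DMSO.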
# [9] = read-out: DNA damage-inducible transcript 3 (DDIT3), DDIT3 (gene 1649); assay: LTEA_HepaRG_DDIT3: Life Technologies and Expression Analysis (LTEA) Assay for DNA damage-inducible transcript 3 (DDIT3) using HepaRG (AID 2283488)
# Procedure, shortened: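 qRT-PCR readout (Fluidigm TaqMan), housekeeping-normalized to ACTB, GAPDH, POLR2A. HepaRG cells, 48 h exposure, 8-point half-log series from 100 uM in 0.5% DMSO, duplicates. Gain or loss of signal fitted against DMSO baseline.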
# [10] = read-out: Early growth response protein 1 (EGR1) transcription factor, EGR1 (gene 1958); assay: LTEA_HepaRG_EGR1: Life Technologies and Expression Analysis (LTEA) Assay for Early growth response protein 1 (EGR1) transcription factor using HepaRG (AID 2283490)
# Procedure, shortened: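 EGR1 transcript levels quantified by qRT-PCR (Fluidigm arrays) against three housekeeping genes after 48 h chemical exposure of HepaRG cells. Eight-point half-log series topping at 100 uM, 0.5% DMSO vehicle, analyzed for gain or loss.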
# [11] = read-out: Ezrin (EZR), EZR (gene 7430); assay: LTEA_HepaRG_EZR: Life Technologies and Expression Analysis (LTEA) Assay for Ezrin (EZR) using HepaRG (AID 2283491)
# Procedure, shortened: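 EZR transcript levels came from Fluidigm qRT-PCR and were normalized to three housekeeping genes after 48 h chemical exposure of HepaRG cells. Dosing used an 8-point half-log series with a 100 uM top concentration in 0.5% DMSO, tested in duplicate; both directions were fitted versus vehicle.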
# [12] = read-out: CYP3A5 (gene 1577); assay: LTEA_HepaRG_CYP3A5: Life Technologies and Expression Analysis (LTEA) Assay for CYP3A5 using HepaRG (AID 2283493)
# Procedure, shortened: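 qRT-PCR read-out: CYP3A5 transcript in HepaRG lysates, housekeeping-normalized (ACTB/GAPDH/POLR2A), fitted bidirectionally against 0.5% DMSO baseline. Exposure 48 h, eight half-log concentrations up to 100 uM, duplicates.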
# [13] = read-out: Fatty Acid-Binding Protein 1 (FABP1), FABP1 (gene 2168); assay: LTEA_HepaRG_FABP1: Life Technologies and Expression Analysis (LTEA) Assay for Fatty Acid-Binding Protein 1 (FABP1) using HepaRG (AID 2283494)
# Procedure, shortened: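 FABP1 expression by TaqMan qRT-PCR, normalised to three housekeeping genes, in HepaRG cells after 48 h chemical treatment. Eight-point half-log series topping at 100 uM in 0.5% DMSO, duplicates; gain or loss fitted relative to vehicle.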
# [14] = read-out: Cytochrome P450 4A22 (Homo sapiens) (UniProt Q5TCH4); assay: LTEA_HepaRG_CYP4A22: Life Technologies and Expression Analysis (LTEA) Assay for Cytochrome P450 4A22 (CYP4A22) using HepaRG (AID 2283495)
# Procedure, shortened: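 Cryopreserved HepaRG cells, plated and cultured 48 h, then switched to serum-free induction medium and treated 48 h (duplicates, up to 100 uM, half-log steps, 0.5% DMSO). Expression change of CYP4A22 was fitted bidirectionally against vehicle.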
# [15] = read-out: Cytochrome P450 7A1 (Homo sapiens) (UniProt P22680); assay: LTEA_HepaRG_CYP7A1: Life Technologies and Expression Analysis (LTEA) Assay for Cytochrome P450 7A1 (CYP7A1) using HepaRG (AID 2283496)
# Procedure, shortened: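 Using 0.5% DMSO as vehicle and baseline, chemicals were tested in duplicate over an 8-point range from 100 uM on HepaRG cells for 48 h; qRT-PCR signals were normalised to ACTB, GAPDH and POLR2A.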
# [16] = read-out: Glutathione S-Transferase (GSTA2), GSTA2 (gene 2939); assay: LTEA_HepaRG_GSTA2: Life Technologies and Expression Analysis (LTEA) Assay for Glutathione S-Transferase (GSTA2) using HepaRG (AID 2283497)
# Procedure, shortened: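 GSTA2 transcript levels came from Fluidigm TaqMan qRT-PCR normalized to three housekeeping genes, fitted in both directions against DMSO. HepaRG cultures received chemicals for 48 h in serum-free induction medium (0.5% DMSO), 8 half-log concentrations up to 100 uM, duplicate.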
# [17] = read-out: Glutamate-cysteine ligase catalytic (GCLC), GCLC (gene 2729); assay: LTEA_HepaRG_GCLC: Life Technologies and Expression Analysis (LTEA) Assay for Glutamate-cysteine ligase catalytic (GCLC) using HepaRG (AID 2283498)
# Procedure, shortened: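 Expression by TaqMan qRT-PCR, normalized to three housekeeping genes (ACTB, GAPDH, POLR2A), with up- or down-regulation fitted against DMSO. HepaRG cells dosed in duplicate for 48 h with 8 half-log concentrations up to 100 uM, vehicle 0.5% DMSO.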
# [18] = read-out: CYP2E1 (gene 1571); assay: LTEA_HepaRG_CYP2E1: Life Technologies and Expression Analysis (LTEA) Assay for CYP2E1 using HepaRG (AID 2283485)
# Procedure, shortened: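 CYP2E1 transcript was measured by TaqMan qRT-PCR in human HepaRG cultures after 48 h chemical exposure (top 100 uM, half-log steps, 0.5% DMSO vehicle). Housekeeping-gene normalization; gain or loss fitted relative to DMSO baseline.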
# [19] = read-out: Pro-epidermal growth factor (Homo sapiens) (UniProt P01133); assay: LTEA_HepaRG_EGF: Life Technologies and Expression Analysis (LTEA) Assay for Epidermal growth factor (EGF) using HepaRG (AID 2283489)
# Procedure, shortened: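 EGF expression changes in human HepaRG cells are scored by bidirectional fitting relative to 0.5% DMSO controls. Chemicals are tested at eight half-log concentrations up to 100 uM for 48 h in serum-free induction medium.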
# [20] = read-out: Cytochrome P450 3A7 (Homo sapiens) (UniProt P24462); assay: LTEA_HepaRG_CYP3A7: Life Technologies and Expression Analysis (LTEA) Assay for CYP3A7 using HepaRG (AID 2283492)
# Procedure, shortened: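 Cells were thawed, plated, cultured 48 h, then treated for a further 48 h with chemicals (eight-point half-log series from 100 uM, 0.5% DMSO). RNA was isolated and CYP3A7 expression quantified by qRT-PCR normalised to ACTB, GAPDH and POLR2A.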
# Cytochrome P450 3A7 (Homo sapiens), sequence (P24462 whole entry, looked up): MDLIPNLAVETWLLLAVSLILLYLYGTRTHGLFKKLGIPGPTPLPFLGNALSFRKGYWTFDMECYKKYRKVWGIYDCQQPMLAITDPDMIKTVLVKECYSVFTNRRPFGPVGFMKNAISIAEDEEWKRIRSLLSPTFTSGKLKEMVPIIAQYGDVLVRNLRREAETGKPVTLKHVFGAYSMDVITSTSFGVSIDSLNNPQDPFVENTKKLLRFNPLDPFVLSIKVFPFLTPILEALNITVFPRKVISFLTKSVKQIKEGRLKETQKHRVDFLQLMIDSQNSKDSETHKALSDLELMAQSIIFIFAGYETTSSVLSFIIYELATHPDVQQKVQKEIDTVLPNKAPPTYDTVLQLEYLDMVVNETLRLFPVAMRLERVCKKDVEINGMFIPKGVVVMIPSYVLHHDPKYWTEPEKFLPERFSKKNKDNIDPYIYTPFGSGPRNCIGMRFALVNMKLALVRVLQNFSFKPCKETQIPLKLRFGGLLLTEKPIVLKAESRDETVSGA
# Cytochrome P450 2C19 (Homo sapiens), sequence (P33261 whole entry, looked up): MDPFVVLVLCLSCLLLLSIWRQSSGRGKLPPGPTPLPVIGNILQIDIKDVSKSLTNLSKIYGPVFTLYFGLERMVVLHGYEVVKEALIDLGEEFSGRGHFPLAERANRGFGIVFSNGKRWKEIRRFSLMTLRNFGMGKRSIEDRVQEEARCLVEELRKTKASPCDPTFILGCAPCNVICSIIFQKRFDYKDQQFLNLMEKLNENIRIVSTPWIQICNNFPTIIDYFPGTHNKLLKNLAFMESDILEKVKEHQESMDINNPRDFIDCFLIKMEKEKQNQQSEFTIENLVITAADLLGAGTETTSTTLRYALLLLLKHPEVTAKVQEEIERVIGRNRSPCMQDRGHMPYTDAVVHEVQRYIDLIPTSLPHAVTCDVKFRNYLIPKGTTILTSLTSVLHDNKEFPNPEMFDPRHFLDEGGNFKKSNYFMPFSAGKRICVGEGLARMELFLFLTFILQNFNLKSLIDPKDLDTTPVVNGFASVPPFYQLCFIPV
# Cytochrome P450 3A4 (Homo sapiens), sequence (P08684 whole entry, looked up): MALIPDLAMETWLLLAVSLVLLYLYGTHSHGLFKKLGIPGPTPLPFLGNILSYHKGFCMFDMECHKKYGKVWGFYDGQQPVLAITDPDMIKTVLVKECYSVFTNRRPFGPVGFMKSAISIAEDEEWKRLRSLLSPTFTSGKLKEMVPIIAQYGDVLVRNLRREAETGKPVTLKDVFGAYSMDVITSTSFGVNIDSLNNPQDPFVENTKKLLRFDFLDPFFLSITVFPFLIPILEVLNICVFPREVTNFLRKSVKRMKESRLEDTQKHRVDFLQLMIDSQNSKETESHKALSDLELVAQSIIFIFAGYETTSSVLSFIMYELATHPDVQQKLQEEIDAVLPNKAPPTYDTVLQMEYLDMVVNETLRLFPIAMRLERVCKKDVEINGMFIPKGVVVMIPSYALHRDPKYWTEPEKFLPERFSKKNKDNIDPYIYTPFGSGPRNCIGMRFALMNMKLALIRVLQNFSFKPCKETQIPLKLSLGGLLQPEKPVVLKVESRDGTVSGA
structure (smiles),measurement,setting,value
CCCCC(CC)COC(=O)CCCCCCCCC(=O)OCC(CC)CCCC (centres undefined),outcome,[1],inactive
same,outcome,[2],inactive
same,outcome,[3],inactive
same,outcome,[4],inactive
same,outcome,[5],inactive
same,outcome,[6],inactive
same,outcome,[7],inactive
same,outcome,[8],inactive
same,outcome,[9],inactive
same,outcome,[10],inactive
same,outcome,[11],inactive
same,outcome,[12],inactive
same,outcome,[13],inactive
same,outcome,[14],inactive
same,outcome,[15],inactive
same,outcome,[16],inactive
same,outcome,[17],inactive
O=C(NS(=O)(=O)/C=C/c1ccccc1)c1ccc(F)cc1Cl,outcome,[1],inactive
same,outcome,[2],inactive
same,AC50,[3],0.459 µM (active)
same,AC50,[4],2.51 µM (active)
same,outcome,[5],inactive
same,AC50,[18],22.3 µM (active)
same,outcome,[7],inactive
same,AC50,[8],11.3 µM (active)
same,outcome,[9],inactive
same,outcome,[19],inactive
same,outcome,[10],inactive
same,outcome,[11],inactive
same,outcome,[12],inactive
same,outcome,[14],inactive
same,AC50,[15],23.4 µM (active)
same,outcome,[16],inactive
same,outcome,[17],inactive
CCCC(=O)OCC,outcome,[1],inactive
same,outcome,[2],inactive
same,outcome,[3],inactive
same,outcome,[4],inactive
same,outcome,[5],inactive
same,outcome,[18],inactive
same,outcome,[7],inactive
same,outcome,[8],inactive
same,outcome,[9],inactive
same,outcome,[10],inactive
same,outcome,[11],inactive
same,outcome,[20],inactive
same,outcome,[12],inactive
same,outcome,[14],inactive
same,outcome,[15],inactive
same,outcome,[16],inactive
same,outcome,[17],inactive
COC(=O)c1c(Cl)c(Cl)c(C(=O)OC)c(Cl)c1Cl,outcome,[1],inactive
same,outcome,[2],inactive
same,outcome,[3],inactive
same,outcome,[4],inactive
same,outcome,[5],inactive
same,outcome,[18],inactive
same,outcome,[7],inactive
same,outcome,[8],inactive
same,outcome,[9],inactive
same,outcome,[19],inactive
same,outcome,[10],inactive
same,outcome,[11],inactive
same,outcome,[12],inactive
same,outcome,[13],inactive
same,outcome,[14],inactive
same,outcome,[15],inactive
same,outcome,[16],inactive
same,outcome,[17],inactive
Cc1c(-c2cccnc2)c2ccccc2n1CCCCC(=O)O,AC50,[1],50 µM (active)
same,outcome,[2],inactive
same,AC50,[3],35.9 µM (active)
same,outcome,[4],inactive
same,outcome,[5],inactive
same,outcome,[18],inactive
same,outcome,[7],inactive
same,outcome,[8],inactive
same,outcome,[9],inactive
same,outcome,[19],inactive
same,outcome,[10],inactive
same,outcome,[11],inactive
same,AC50,[20],21.3 µM (active)
same,outcome,[12],inactive
same,outcome,[13],inactive
same,outcome,[14],inactive
same,outcome,[15],inactive
same,outcome,[16],inactive
same,outcome,[17],inactive
O=C(O)c1cc(N=Nc2ccc(S(=O)(=O)Nc3ccccn3)cc2)ccc1O,AC50,[1],75.7 µM (active)
same,outcome,[2],inactive
same,outcome,[3],inactive
same,outcome,[4],inactive
same,outcome,[5],inactive
same,outcome,[6],inactive
same,outcome,[7],inactive
same,outcome,[9],inactive
same,outcome,[10],inactive
same,outcome,[11],inactive
same,outcome,[20],inactive
same,outcome,[12],inactive
same,outcome,[14],inactive
same,outcome,[15],inactive
same,outcome,[16],inactive
same,outcome,[17],inactive
